# Experimental data taken from PubChem BioAssay AID504832 (National Center for Advancing Translational Sciences (NCATS), 2011).
# Among all 310,000 compounds or so, about 18,000 (5.8%) were called active. About 22% were inconclusive and are not listed. Shown is part of a subset that was picked to be rich in actives. A number with no mark means an inactive call. Calls come from the whole dose curve; as a rule, active = well fitted inhibition curve with a large enough effect; inconclusive = small, poorly fitted or top-dose-only effect, or another doubt; inactive = no such curve, though single readings can be large or run the other way.
# Assay: Primary qHTS for delayed death inhibitors of the malarial parasite plastid, 48 hour incubation
# Conditions: P. falciparum luciferase growth in erythrocytes; series mostly up to 28.7 µM; activity change, negative = inhibition: at the top concentration
# In short: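 First compound was added to culture medium, then infected red cells at 0.1% parasitemia and 2% hematocrit (final). After incubation at 37 C under 5% CO2, luciferase detection reagent was dispensed and light output recorded.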
# % is set by controls: 0 for no effect and ±100 for the full control effect; potency is the fitted concentration of half-maximal effect.
Compound,"activity change, negative = inhibition [%]",Potency
CCN(CC)CCn1cnc2c1c(=O)[nH]c(=O)n2Cc1ccccc1,11.6,–
CC1C(=O)Nc2ccc(S(=O)(=O)N3CCN(c4ccccc4F)CC3)cc2NC1=O (stereo unspecified),10.6,–
COC(=O)c1cc(C(=O)CSc2nc(C)cc(C)n2)ccc1O,54.2,–
COc1cccc(C(=O)Nc2nnc(S(=O)(=O)N(C)c3ccccc3)s2)c1,3.99,–
O=C(NCCc1ccccn1)c1nc(Cn2cc([N+](=O)[O-])cn2)no1,30.2,–
CCC(CC)C(=O)Nc1c2c(nn1-c1ccc(C)cc1)CS(=O)(=O)C2,0.949,–
O=c1c2ccccc2oc2nc3n(c(=O)c12)CCCS3,-4.62,–
Cc1ccc(-c2noc(C3CCCN(C(=O)c4cccc(Cl)c4)C3)n2)o1 (stereo unspecified),100,–
NC(=O)C(Cc1ccccc1)NC(=O)C12CC3CC(CC(C3)C1)C2 (stereo unspecified),-3.22,–
COc1ccc(-c2c3c(=O)n(C)c(=O)n(C)c3cn2-c2cccc(OC)c2)cc1,–,11.7 µM (active)
CC(=O)c1cccc(OCc2cc(C(=O)NC(C)Cc3cccnc3)no2)c1 (stereo unspecified),0,–
Cc1cc2oc(=O)cc(CN3CCN(S(=O)(=O)c4cccs4)CC3)c2cc1C(C)C,–,10.4 µM (active)
CCn1c(SCC(=O)NCC2CCCO2)nc2ccccc21 (stereo unspecified),-21,–
Fc1ccc2[nH]c3c(N4CCSCC4)ncnc3c2c1,–,4.65 µM (active)
COc1cc(C(=S)N2CCOCC2)cc(OC)c1OC(=O)c1ccc([N+](=O)[O-])cc1[N+](=O)[O-],34.1,–
Cc1ccc(-n2[nH]c(C)c(/C=N/N3C(=O)c4cccc5cccc(c45)C3=O)c2=O)cc1,-9.64,–
Cn1c2ccccc2c2c(C(=O)N3CCN(c4ccc(F)cc4)CC3)cn(C3CCCC3)c(=O)c21,–,10.4 µM (active)
O=C(CN1CCOC1=O)N1CCCC(Nc2ccc(F)c(F)c2)C1 (stereo unspecified),0.222,–
COc1ccc(OC)c(NC(=O)CSc2nc3cccnc3n2C)c1,-18.9,–
COc1ccc(OC)c(-c2csc(-c3cccs3)n2)c1,21.4,–
CN1/C(=c2/s/c(=C3/C(=O)N(c4ccccc4)NC3=Nc3ccccc3)n(C)c2=O)C(C)(C)c2ccccc21,–,13.1 µM (active)
COc1ccc(C(C)NC(=S)NC2CCCCC2)cc1OC (stereo unspecified),–,2.08 µM (active)
CC1(C)CC(=O)C2=C(C1)Nc1cc(C(=O)c3ccccc3)ccc1NC2c1ccccn1 (stereo unspecified),-3.64,–
CCCn1nc(C(=O)Nc2ccc3nc(C)sc3c2)c2ccccc2c1=O,0.708,–
S=C(NCCc1ccccc1)N1CCn2cccc2C1c1ccncc1 (stereo unspecified),–,10.4 µM (active)
CCc1noc(C)c1C(=O)Nc1nc(-c2ccccc2)cs1,59,–

Compound,"activity change, negative = inhibition [%]",Potency
Cc1ccc(C(=O)c2c(NC(=O)c3ccncc3)sc3c2CCCC3)cc1,–,6.57 µM (active)
CCOCCOC(=O)C1=C(C)NC(=O)NC1c1ccc2c(c1)OCO2 (stereo unspecified),10,–
COc1ccccc1C(CNC(=O)c1cccc(S(=O)(=O)Nc2ccc(F)cc2)c1)N(C)C (stereo unspecified),–,13.1 µM (active)
Cc1ccc(C)c(C(=O)N2CCC(n3nccc3NC(=O)C3CC3)CC2)c1,4.41,–
COc1ccc(NC(=O)CCC(=O)N2CCN(S(=O)(=O)c3ccc(C)cc3)CC2)c(OC)c1,-9.09,–
Nc1cc(N)nc(SCc2ccc(Cl)cc2)n1,31.1,–
CCOC(=O)N1CCN(Cc2nc3cc(NC(C)=O)ccc3n2C)CC1,19.6,–
CCOC(=O)C1(Cc2ccc(O)cc2)NC(c2ccccc2F)C2C(=O)N(C)C(=O)C21 (stereo unspecified),-6.8,–
CCCCC(=O)Nc1nnc(S(=O)(=O)N(C)Cc2ccco2)s1,21.1,–
CCC1C(C#N)=C(SC)NC2=C1C(=O)CC(C)(C)C2 (stereo unspecified),-22,–
CCCNC(=O)COc1coc(CN2CCN(Cc3ccccc3)CC2)cc1=O,6.97,–
COc1ccc(/C=C2\SC(=O)N(CCC(=O)NCCCn3ccnc3)C2=O)cc1,32.1,–
COc1ccccc1-n1ccnc(SCC(=O)NC2CCCCC2)c1=O,-14.1,–
COc1ccccc1N(CC(=O)Nc1ccccc1C(=O)N1CCCC1)S(C)(=O)=O,1.53,–
Cn1nccc1/C=N\NC(=O)c1ccc(Cl)cc1,15,–
O=C(CCCN1C(=O)/C(=C\c2ccco2)SC1=S)Nc1cccc2ccccc12,5.18,–
CC(=O)NCCn1c(SCC(=O)Nc2ccc(C)cc2)nc2ccccc2c1=O,15.6,–
CCc1ccccc1NC(=O)c1ccc2snnc2c1,14.8,–
CC(=O)Nc1cccc(-c2csc(Nc3cccc(C)n3)n2)c1,286,–
CN1CCN(CCCCOc2cccc3ccccc23)CC1,-23.8,–
O=C1CSc2ccc(S(=O)(=O)NCc3ccccc3)cc2N1,18.8,–
CCOC(=O)c1c(-c2cccc(N)c2)cn2ccccc12,10.1,–
O=CN1CCN(C(=O)c2ccc3c(c2)OCO3)CC1,12.7,–
COc1cc(Cl)ccc1OCc1cc(C(=O)N(C)CCc2c(C)n[nH]c2C)no1,-19.3,–
CCOC(=O)c1cc2c(=O)n3ccccc3nc2n(CC(C)C)c1=NC(=O)c1c(-c2c(F)cccc2Cl)noc1C,–,2.33 µM (active)
